4-MU autofl: compound fluoresces in the 4-MU spectral region. compound autofluorescence, 340/450 nm, 4-MU equivalents; hits give high values. max dye-equivalent concentration, M. actives 11% (n = 59,000). AID 589; in the data active = max dye-equivalent concentration above about 10 nM; inconclusive = mostly about 1.1 nM to 9.6 nM
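Compounds in 100 mM Tris, pH 8.0, sat 15 min at room temperature before fluorescence was read at 340 nm excitation/450 nm emission; a per-plate six-point 4-MU standard curve converted signals to dye-equivalent concentration at each compound concentration.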
AID923: qHTS Assay for Allosteric/Competitive Inhibitors of Caspase-1: Spectroscopic Profiling in AFC Spectral Region; Potency, µM (doses to about 57.5 µM), for inactives: top-dose fluorescence increase, usual class: activators; actives 1.1% (n = 75,000); compound fluorescence, AFC spectral region (405/520 nm); note: potency is the fitted concentration of half-maximal effect; 0% is about no effect
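Baseline compound fluorescence (AFC region, 405 nm ex/520 nm em) taken from the intercept of kinetic reads with 50 nM caspase-1 and 5 uM Ac-WEHD-AFC; normalized to an on-plate AFC standard curve; compounds titrated up to 57 uM.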
HSD17B inhib: HSD17B dehydrogenase inhibition. Q99714. recombinant HSD17B10, NADH fluorescence kinetic. Potency, µM (top dose mostly 57.1 µM), for the others: top-dose activity change, negative = inhibition, hits mostly inhibitors. actives 7.6% (n = 75,000). AID 893;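 note: the protocol describes HADH2 (HSD17B10) and not the HSD17B4 of the title; potency is the fitted concentration of half-maximal effect; % is set by controls: 0 for no effect and ±100 for the full control effect; nearly all actives have a fitted effect of over 70% in size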
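20 nM HADH2, pH 9.0 Tris/Tween; cpd preinc 15 min RT; start w/ 1 mM NAD+ + 90 uM b-hydroxybutyryl-CoA; kinetic fluor ex360/em450 q30s x 4 min; delta last-first.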
HADH2 inhib: HADH2 (human) dehydrogenase inhibition; recombinant HADH2, NADH fluorescence, beta-hydroxybutyryl-CoA; Potency, µM (series often up to 57.1 µM), for the others: top-dose activity change, negative = inhibition, usual class: inhibitors; actives 3.4% (n = 73,000); note: potency is the fitted concentration of half-maximal effect; % is set by controls: 0 for no effect and ±100 for the full control effect; nearly all actives have a fitted effect of over 60% in size
Target sequence (Q99714 whole entry, looked up, one chain of several): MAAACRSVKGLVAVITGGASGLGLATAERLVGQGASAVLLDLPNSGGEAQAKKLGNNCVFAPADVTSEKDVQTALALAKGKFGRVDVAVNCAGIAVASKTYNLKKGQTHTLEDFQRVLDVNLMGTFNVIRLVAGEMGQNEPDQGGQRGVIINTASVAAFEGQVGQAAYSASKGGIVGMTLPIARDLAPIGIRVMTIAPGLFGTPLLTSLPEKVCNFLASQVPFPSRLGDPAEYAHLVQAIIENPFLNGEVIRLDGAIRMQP
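NADH fluorescence (ex 360/em 450 nm) read every 30 s for 4 min; activity taken as last-minus-first time point difference. Enzyme 20 nM, NAD+ 1 mM, beta-hydroxybutyryl-CoA 90 uM, pH 9.0 Tris buffer.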
A350 autofl: A350 region autofluorescence; AID 590; actives 11% (n = 59,000); Compound autofluorescence, 340/450 nm, Alexa 350 dye-equivalents; hits give high values; max dye-equivalent concentration, M; in the data active = max dye-equivalent concentration above about 10 nM; inconclusive = mostly about 1.1 nM to 9.6 nM
* = called active by the depositor; i = inactive; ? = inconclusive; . = no result shown; [ ] = remark or other dose. Sampled rows, rich in hits. Any-hit rate of the full collection: about 13%. Unless noted, calls come from the whole dose curve; as a rule, active = well fitted curve in the direction sought with a large enough effect; inconclusive = small, poorly fitted or top-dose-only effect, or another doubt; inactive = no such curve, though single readings can be large; an effect the other way counts as inactive or inconclusive.

SMILES	4-MU autofl	AID923	HSD17B inhib	HADH2 inhib	A350 autofl
c1ccc(-c2cccc(N3CC4(CCNCC4)C3)c2)cc1	i	2.7%	31.6µM*	-16.9%	i
O=C(c1csnn1)N1CCC[C@@]2(CCN(Cc3cc(C(F)(F)F)cc(C(F)(F)F)c3)C2)C1	i	0.5%	-14.3%	-4.0%	i
Cc1cccc(CNc2ccnc(-c3cccc(C#N)c3)n2)c1	i	3.5%	?	?	i
CCN1C(=O)c2c(C)nc3ccccc3c2C1=O	i	3.5%	6.0%	-13.7%	i
CC1CCC2CC1C2(C)C (stereo not drawn)	.	2.3%	-2.3%	-1.8%	.
COc1ccc(CC[N@+]2(C)COc3cc4oc(=O)cc(C)c4cc3C2)cc1OC	1.2e-08M*	-0.5%[11.5 µM]	10.6%[11.4 µM]	4.6%[11.4 µM]	1.21e-08M*
CCN(CC)c1ccc(-n2cc3c(=O)n(C)c(=O)n(C)c3c2)cc1	2.99e-08M*	5.2%	25.1µM*	10.3%	2.38e-08M*
Cc1coc(NC(=O)CSc2nc(-c3ccncc3)cc(C(F)(F)F)c2C#N)n1	7.16e-08M*	2.9%	-6.3%	21.7%	5.82e-08M*
CCCCNC(=O)CS(=O)Cc1nc(-c2cccs2)oc1C (stereo not drawn)	.	0.1%	?	-21.1%	.
CC1CC[C@@]2(OC1)OC1CC3C4CC[C@H]5CC(O)CC[C@@]5(C)C4CC[C@]3(C)C1C2C (stereo partly drawn)	.	1.0%	3.9%	.	.
COc1ccc(C(=S)N(C)C)cc1OC	.	4.0%	-20.0%	3.16µM*	.
CCCc1c(OCCCOc2ccc(OCC(=O)O)cc2)ccc(C(C)=O)c1O	i	-0.5%	-20.5%	3.8%	i
c1ccc(-c2cccc(N3CC[C@@]4(CCCNC4)C3)c2)cc1	i	-1.0%	25.1µM*	1.4%	i
O=C(O)/C=C\[C@H](O)c1ccc(Cl)cc1	i	-1.5%	-2.6%	-28.6%	i
CC(=O)N1CC=C2C(C#N)=C(N)C(C#N)(C#N)C(CCc3ccccc3)C2C1 (stereo not drawn)	6.92e-08M*	8.8%	493.9%	60.8%	6.18e-08M*
O=S(=O)(c1ccccc1)N1CCC[C@@]2(CCN(Cc3cc(C(F)(F)F)cc(C(F)(F)F)c3)C2)C1	i	-2.2%	-7.8%	1.7%	i
CNc1ccnc(-c2ccccc2C(F)(F)F)n1	i	-1.0%	-1.5%	22.7%	i
C(=N\n1cncn1)/c1ccc(N2CCOCC2)cc1	1.46e-07M*	5.6%	3.98µM*	?	1.58e-07M*
COC(=O)N1CCC2(CC1)CN(C(=O)Nc1ccc(OC)cc1)C2	i	2.1%	-1.0%	1.1%	i
c1ccc(-c2cccc(N3CCCC4(CCNCC4)C3)c2)cc1	i	-0.4%	?	4.1%	i
CCN1CC=C2C(C#N)=C(N)C(C#N)(C#N)C(CCc3ccccc3)C2C1 (stereo not drawn)	1.28e-06M*	20µM*	25.1µM*	31.6µM*	8.85e-07M*
COC(=O)[C@@]1(Cc2ccc(F)cc2)[C@H]2c3cc(C(=O)N(C)C)n(CCCNc4ccc(C(F)(F)F)cc4Cl)c3C[C@H]2CN1C(=O)c1ccccc1	.	0.4%	0.5%	12.8%	.
O=c1c2[nH]c3ccc(F)cc3c2ncn1CCN1CCN(Cc2ccccc2)CC1	.	0.9%	-3.4%	13.9%	.
CN(C=O)CP(=O)(O)CCN1CCCC1=O	1.25e-08M*	-0.4%	-0.3%	1.2%	1.37e-08M*
CC(C)C1=C[C@@]23CC[C@@H]4[C@](C)(CCC[C@@]4(C)C(=O)O)[C@@H]2C[C@@H]1[C@@H](C(=O)O)[C@@H]3C(=O)O	i	0.1%[11.5 µM]	7.1%[11.4 µM]	-6.2%[11.4 µM]	i
SMILES	4-MU autofl	AID923	HSD17B inhib	HADH2 inhib	A350 autofl
N#Cc1c(C(F)(F)F)cc(-c2ccco2)nc1SCc1ccccn1	2.94e-07M*	9.8%	31.6µM*	51.9%	4e-07M*
COc1ccc(CCNC(=O)CN(c2ccccc2OC)S(C)(=O)=O)cc1OC	.	0.5%	1.4%	6.8%[11.4 µM]	.
COC(=O)[C@@H]1O[C@@H](SCCN)[C@@H](O)[C@H](O)[C@H]1O	i	-2.9%[11.5 µM]	11.0%[11.4 µM]	10.3%[11.4 µM]	i
O=C(O)[C@H]1CCCC[C@@H]1c1c2ccc(=O)c(O)c-2oc2c(O)c(O)ccc12	i	-4.2%[11.5 µM]	2µM*	1µM*	i
N/C(CN1CCCC1=O)=N\O	i	-0.7%	3.2%	9.1%	i
CN(C)c1ccc(-n2cc3c(=O)n(C)c(=O)n(C)c3c2)cc1	?	1.4%	?	9.7%	?
O=c1[nH]c2ccccc2c2ccccc12	1.95e-07M*	0.0%	16.1%	?	1.79e-07M*
